Assay outcomes: PubChem BioAssay, several laboratories
BoNT A protease – blocks Botulinum neurotoxin A light chain protease | multiplex microsphere protease substrate cleavage, flow cytometry | inhibition, % at 10 µM | hit rate 0.17% among 360,000; further: plate controls were buffer without enzyme for full effect and enzyme alone for no effect
Autofluor counter – flagged as autofluorescent in microsphere protease counterscreen; compound autofluorescence counterscreen, microsphere flow cytometry; stronger effect = higher value; fluorescence intensity (no concentration beside the values); hit rate 3.1% among 360,000; AID 624483; in the data active means fluorescence intensity above about 16000; inconclusive means no clear call, values can overlap the other calls
MazF activator – MazEF (E. coli) toxin RNase activation; activation, % at 20 µM; P0AE70; hit rate 0.32% among 350,000; FAM/BHQ RNA-DNA oligo cleavage fluorescence, 5 h; in the data active means activation above about 50%
Target sequence (P0AE70 whole entry, looked up): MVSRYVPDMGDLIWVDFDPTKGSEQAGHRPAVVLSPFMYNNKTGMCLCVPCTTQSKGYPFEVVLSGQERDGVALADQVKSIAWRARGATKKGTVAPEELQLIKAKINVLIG
Anthrax LF inh2 – blocks Bacillus anthracis lethal factor protease. inhibition, % at 10 µM. hit rate 0.12% among 360,000. multiplex microsphere protease cleavage assay, LF. AID 588501; further: plate controls were buffer without enzyme for full effect and enzyme alone for no effect
BoNT F protease – inhibitors of Botulinum neurotoxin F light chain protease | Multiplex microsphere protease cleavage assay, flow cytometry | inhibition, % at 10 µM | hit rate 0.22% among 360,000; in the data active means inhibition above about 35%, passing the limit was not always enough; inconclusive means no clear call, values can overlap the other calls; further: plate controls were buffer without enzyme for full effect and enzyme alone for no effect
Active calls of the source: *; ? = inconclusive; . = not tested or not shown. Most compounds without a hit are left out; they make up all but 3.6% or so of the library. Unless noted, no stated cut-off is given here; in the data, active means inhibition above about 30%; inconclusive means no clear call, values can overlap the other calls; inactive means below that.

SMILES	BoNT A protease	Autofluor counter	MazF activator	Anthrax LF inh2	BoNT F protease
O=C(c1cccc(-c2ccccc2)c1)N1CC[C@@H](N2CCC(O)CC2)[C@H](O)C1	-1	19128*	-1	8	11
COC(=O)c1ccc(NC(=O)CCc2c(C)nc3ncnn3c2C)cc1	-1	22498*	-9	0	-3
O=C(Nc1cccc(-c2cn3cccnc3n2)c1)c1ccc(Br)o1	?	22911*	-5	-4	1
O=C(Cc1ncc(C(F)(F)F)cc1Cl)N1CCN(c2ccc(F)cc2)CC1	-1	4285	-4	-3	-4
C=CCn1c(SCC(=O)N2CCCCCC2)nc2ccccc2c1=O	-1	5884	4	-2	-2
CCOc1ccc(-c2noc(-c3csc([C@@H]4C[C@H](O)[C@@H](CO)O4)n3)n2)cc1	0	3474	.	-2	4
Cc1ccccc1CSc1nnc(-c2cccs2)n1Cc1ccco1	0	4830	1	-7	1
O=c1[nH]cnc2c1cnn2Cc1ccccc1	?	21532*	5	-3	2
O=C(Cc1ccc(-n2c(=O)[nH]c3ccccc3c2=O)cc1)N1CCN(c2ccccc2)CC1	1	7958	6	0	-7
COc1ccc(C2=NOC(C(=O)Nc3ccc(C)cc3)C2)cc1OC (stereo not given)	2	21677*	1	3	3
CC1=C(C(=O)N2CCCCCC2)CC(CC(=O)NCCN2CCOCC2)C(=O)N1CCCN1CCCC1=O (stereo not given)	0	6151	.	-7	2
COC(=O)c1ccccc1NC(=O)NCC1CCCO1 (stereo not given)	0	22874*	4	-2	-1
COC(=O)[C@@]1(Cc2ccc(F)cc2)[C@H]2c3cc(C(=O)N4CCCC4)n(CCN4CCNC4=O)c3C[C@H]2CN1C(=O)c1ccccc1	0	4113	.	8	0
CCOC(=O)CCP(=O)(O)C(C)(O)c1ccccc1 (stereo not given)	2	18987*	0	1	0
CCOC(=O)C1CCCN(C(=S)Nc2ccc(Nc3ccccc3)cc2)C1 (stereo not given)	0	3346	2	1	-7
CCC(=O)Nc1nnc(S(=O)(=O)N(CC)c2ccc(Cl)cc2)s1	-2	4343	13	3	0
CC(=O)Nc1cccc(-c2ccnc3c2CC(C(=O)Nc2ccc(Cl)cc2)O3)c1 (stereo not given)	0	3716	.	0	-1
CCOC(=O)CN(C(=O)CSc1nnc(-c2ccc(OC)c(OC)c2)o1)c1ccccc1	?	20211*	1	1	-2
COc1ccccc1-c1cc(C(=O)NCc2ccccc2)no1	-1	21016*	2	-2	-2
O=C(NCc1ccc(F)cc1)N1[C@H]2CC[C@@H]1C=C(c1ccc(F)cc1OCc1ccccc1)C2	-1	3606	0	3	-8
CC(O)(CS(=O)(=O)c1cccc(C(F)(F)F)c1)C(=O)Nc1cccc(C(F)(F)F)c1 (stereo not given)	1	10906	-2	-4	-4
COC(=O)c1ccc(NC(=O)CSc2nnc(-c3ccccc3)n2C)cc1	0	4571	-4	1	3
Cn1c(=O)c2c(n(C)c1=O)n(C)c(=O)n2C	0	5510	.	6	-9
CC(=O)Nc1cccc(NC(=O)CCn2cnc3cc(C)c(C)cc32)c1	0	22641*	4	-2	-2
COc1ccc(NC(=O)CC2C(=O)N(c3cccc(OC)c3)C(=O)N2CCC(C)C)cc1 (stereo not given)	4	19759*	-1	1	-1
SMILES	BoNT A protease	Autofluor counter	MazF activator	Anthrax LF inh2	BoNT F protease
O=c1c2ccccc2sn1-c1cc(S(=O)(=O)N2CCOCC2)ccc1N1CCCC1	?	20573*	-18	-8	3
C=COCCn1c(C)c(C(=O)OCC)c2cc(O)ccc21	?	21557*	-6	-2	0
COCCSc1ccccc1C(=O)NCc1ccc(S(N)(=O)=O)cc1	?	23008*	3	0	2
CCC(C)(C)C(=O)Nc1nnc(CCc2ccccc2)s1	-1	3221	-1	-1	36*
Cc1nc(=O)c(-c2ccccc2)c(C)n1-c1ccc(S(N)(=O)=O)cc1	0	2396	7	-2	2
Cc1onc(-c2ccccc2Cl)c1C(=O)N1C=CC(C(F)(F)Cl)=NCC1	1	22372*	9	0	1
CC(C)(C)c1ccc(C(=O)Nc2c3c(nn2C(C)(C)C)CS(=O)(=O)C3)cc1	4	?	1	-6	-8
COC(=O)CN1C(=O)S/C(=C/c2ccc(N3CCCCC3)o2)C1=O	0	12897	386*	-9	-2
Cc1cccc(NC(=O)CSc2nnc(-c3ccc(S(=O)(=O)N4CCOCC4)cc3)n2C)c1	0	16637*	10	-6	-2
O=C(Cc1c(O)c2ccccc2[nH]c1=O)N(Cc1ccccc1)Cc1ccccc1	1	22649*	-1	-3	-2
O=C(NC(C(=O)O)c1ccccc1)c1ccccc1 (stereo not given)	0	4003	10	-11	-5
NCCc1nnc(SCC(N)=O)o1	-1	10327	5	-9	2
O=C(Nc1ccc(C(=O)N2CCCC2)cc1)C1CC1	0	3720	4	-4	-4
CCCOP(=O)(c1ccc(N(C)C)cc1)C(O)c1cccnc1 (stereo not given)	-1	19815*	-13	-1	-4
Cc1ccc(Cn2nnc3c(=O)[nH]c(C4CCN(C(=O)c5cccs5)CC4)nc32)cc1	-1	23099*	0	0	-3
CCCC1(c2ccccc2)NC(=O)N(CC(=O)c2[nH]c(C)c(C(=O)OCC)c2C)C1=O (stereo not given)	0	2244	5	-1	2
CCOC(=O)N1CCN(C(=O)c2ccc(NS(C)(=O)=O)cc2)CC1	0	16339*	9	-3	1
CCCCCCCCCCCC(=O)N1CC(=O)NC(=O)C1	-3	4487	4	-11	-60
COc1ccc(CN2C(=O)C(O)(CC(=O)c3ccc4c(c3)OCO4)c3ccccc32)cc1OC (stereo not given)	5	22009*	5	-4	4
CN(CC(=O)Nc1ccccc1C(=O)N1CCCC1)S(=O)(=O)c1ccc(Cl)cc1	-1	24313*	-3	1	-1
CCOC(=O)N1CCN(S(=O)(=O)c2ccc(Cl)cc2)CC1	-2	3544	6	4	-8
CNc1nc(-c2ccccc2)c2sccc2n1	0	3975	.	-6	-11
N#CCC1c2ccccc2CCN1C(=O)Nc1cccc(C(F)(F)F)c1 (stereo not given)	0	11347	-10	-1	-3
COc1ccc(C(C)(NC(C)=O)c2nc(-c3cccc(F)c3)cs2)cc1 (stereo not given)	0	3675	.	-11	-7
COc1ccc(-c2nc(-c3cccc(C)c3)no2)cc1OC	0	7951	5	-6	-1
O=C(C1CC1)N(Cc1ccco1)c1nc(-c2ccccc2)cs1	-2	23051*	5	-1	-6
O=C(O)C1CCCN(S(=O)(=O)Cc2ccccc2)C1 (stereo not given)	1	3611	-5	-12	6
